About 83,000 compounds went through this panel and 20% of them were active in at least one assay; those are over-represented in the sample as a whole.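 Activity criterion: percent growth below 10, measured after cells in 96-well plates were exposed to a single compound concentration for 48 hours.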 A number with no mark means an inactive call. Calls of active or inactive are those of the source.

Eight compounds from PubChem BioAssay (NCI) can be followed below.

Test systems include DU-145 prostate; K-562 leukemia; MALME-3M melanoma; MDA-MB-231 breast; RXF 393 renal; SF-268 CNS; SF-295 CNS; SF-539 CNS; UACC-257 melanoma; M14 melanoma; HCT-15 colon; HT29 colon; SNB-75 CNS; SNB-19 CNS; U251 CNS; PC-3 prostate; SK-MEL-5 melanoma; LOX IMVI melanoma; SK-MEL-28 melanoma; UACC-62 melanoma.
What all share (assay): NCI-60 one-dose screen, 48 h (100 = growth as untreated, 0 = no growth, -100 = all killed)
What all share (settings): 10 µM

As to `COc1ccc(-c2onc(N)c2-c2cc(OC)c3c(c2)OCO3)cc1`, the growth in the assay on DU-145 prostate was 29.3%; in the assay with K-562 leukemia, 13%; in the assay with MALME-3M melanoma, 29.5%; with MDA-MB-231 breast it was 56.7%; with RXF 393 renal it was 24.8%; with SF-268 CNS, 50.1%. Further, the growth in the assay on SF-295 CNS was 14.3%; in the assay with SF-539 CNS it was 20.1%; in the assay on UACC-257 melanoma it was 47.5%; in the assay with M14 melanoma, -0.971% (active); in the assay with HCT-15 colon, 23.9%; with HT29 colon, 7% (active). For the same compound, the growth with SNB-75 CNS is 17.7%; in the assay on SNB-19 CNS, 52.8%; in the assay with U251 CNS, 18.6%; in the assay with PC-3 prostate it was 61.4%; with SK-MEL-5 melanoma, 1.27% (active); in the assay with LOX IMVI melanoma it was 34.7%. In addition, the growth in the assay on SK-MEL-28 melanoma is 47.4%.

`O=C(/C=C/C=C/c1c(C2CC2)nc2ccccc2c1-c1ccc(F)cc1)c1cccs1`: the growth in the assay with DU-145 prostate was 20.4%; with K-562 leukemia, 5.43% (active); with MALME-3M melanoma it was -35.1% (active); in the assay with MDA-MB-231 breast, 25.1%; in the assay on RXF 393 renal, -54.2% (active); with SF-268 CNS, 43.4%. In addition, the growth with SF-295 CNS is 18.3%; in the assay on SF-539 CNS it was -32.8% (active); in the assay with UACC-257 melanoma, -35.4% (active); in the assay on M14 melanoma, 3.19% (active); in the assay on HCT-15 colon, 18.6%; with HT29 colon it was -38.5% (active). Moreover, the growth in the assay with SNB-75 CNS is 43.4%; in the assay on SNB-19 CNS, 42.3%; in the assay on U251 CNS it was -19.4% (active); with SK-MEL-5 melanoma, -77.1% (active); in the assay on UACC-62 melanoma it was 13.3%; with LOX IMVI melanoma, -71.5% (active). Also, the growth in the assay with SK-MEL-28 melanoma was -2.12% (active).

For `CCn1c(SC/C(=N/O)c2ccccc2)nnc1-c1ccccc1`, the growth is 107% with DU-145 prostate; 86% in the assay on K-562 leukemia; 98.6% in the assay on MALME-3M melanoma; 94.6% in the assay with MDA-MB-231 breast; 117% in the assay with RXF 393 renal; 108% in the assay with SF-268 CNS. Moreover, the growth with SF-295 CNS is 109%; in the assay on SF-539 CNS, 93.7%; in the assay on UACC-257 melanoma, 104%; with M14 melanoma, 109%; with HCT-15 colon it was 101%; with HT29 colon, 104%. Further, the growth in the assay with SNB-75 CNS was 87.8%; in the assay on SNB-19 CNS it was 98.9%; in the assay with U251 CNS it was 102%; with PC-3 prostate it was 81.2%; in the assay on SK-MEL-5 melanoma, 100%; with UACC-62 melanoma, 86.2%. Moreover, the growth with SK-MEL-28 melanoma is 106%.

For the compound `CCOC(=O)c1cc(C(=O)c2ccc(OC)c(OC)c2)n2ccncc12`, the growth in the assay with DU-145 prostate is 102%; with K-562 leukemia it was 87.5%; with MALME-3M melanoma, 112%; in the assay on MDA-MB-231 breast it was 91.4%; in the assay with RXF 393 renal, 106%; with SF-268 CNS, 109%. For the same compound, the growth with SF-295 CNS is 102%; in the assay on SF-539 CNS, 99.3%; in the assay with UACC-257 melanoma, 102%; in the assay on M14 melanoma it was 102%; with HCT-15 colon, 89.9%; in the assay on HT29 colon it was 84.6%. In addition, the growth with SNB-75 CNS is 104%; with SNB-19 CNS it was 98%; in the assay on U251 CNS it was 105%; in the assay on PC-3 prostate it was 80.6%; in the assay on SK-MEL-5 melanoma, 89.4%; in the assay on LOX IMVI melanoma, 77.7%. In the assay with SK-MEL-28 melanoma, the growth was 115%.

In the case of `NS(=O)(=O)c1ccc(Br)cc1`, the growth in the assay with DU-145 prostate was 114%; in the assay on K-562 leukemia it was 109%; in the assay with MALME-3M melanoma, 103%; in the assay with MDA-MB-231 breast, 99.3%; in the assay with RXF 393 renal it was 113%; with SF-268 CNS, 98.3%. For the same compound, the growth was 88.3% with SF-295 CNS; 96.3% in the assay on SF-539 CNS; 88.2% in the assay on UACC-257 melanoma; 86.3% with M14 melanoma; 94.8% with HCT-15 colon; 91.8% in the assay with HT29 colon. For the same compound, the growth is 93.2% in the assay on SNB-75 CNS; 96.9% with SNB-19 CNS; 102% in the assay on U251 CNS; 75.6% in the assay with PC-3 prostate; 104% with SK-MEL-5 melanoma; 98.5% with LOX IMVI melanoma. Moreover, the growth in the assay with SK-MEL-28 melanoma was 104%.

As to `NC(=O)c1cccc(-n2ccc3cc(NC(=O)Nc4ccc(Cl)c(C(F)(F)F)c4)ccc32)n1`, the growth was 95% in the assay with DU-145 prostate; 59.3% in the assay on K-562 leukemia; 87.8% in the assay with MALME-3M melanoma; 75.8% with MDA-MB-231 breast; 2.44% (active) with RXF 393 renal; 76.6% in the assay with SF-268 CNS. In addition, the growth was 58.2% in the assay on SF-295 CNS; 44.2% in the assay on SF-539 CNS; 93.3% in the assay on UACC-257 melanoma; 78.8% with M14 melanoma; 56.6% in the assay with HCT-15 colon; 61.9% with HT29 colon. Moreover, the growth in the assay with SNB-75 CNS was 47.5%; in the assay with SNB-19 CNS, 71%; in the assay on U251 CNS it was 56.5%; with SK-MEL-5 melanoma it was 78.3%; in the assay with UACC-62 melanoma it was 70.9%; in the assay on LOX IMVI melanoma it was 76.9%. For the same compound, in the assay with SK-MEL-28 melanoma, the growth is 79.4%.

Regarding `O=C1/C(=C/c2ccc3c(c2)OCO3)SC(=S)N1C1c2ccccc2Oc2ccccc21`, the growth in the assay on DU-145 prostate was 99.7%; in the assay on K-562 leukemia, 99.5%; in the assay on MALME-3M melanoma, 80.1%; in the assay with MDA-MB-231 breast it was 96%; in the assay with RXF 393 renal it was 103%; in the assay on SF-268 CNS, 98.1%. In addition, the growth was 97.8% with SF-295 CNS; 94.3% in the assay on SF-539 CNS; 112% in the assay with UACC-257 melanoma; 93.5% in the assay on M14 melanoma; 93% in the assay on HCT-15 colon; 117% in the assay with HT29 colon. The growth with SNB-75 CNS is 89.2%; in the assay on SNB-19 CNS, 96.8%; with U251 CNS, 113%; with PC-3 prostate it was 93.1%; in the assay on SK-MEL-5 melanoma, 97.2%; in the assay on LOX IMVI melanoma, 89.1%. In the assay on SK-MEL-28 melanoma, the growth is 96.3%.

For the compound `COc1cc(-c2nn(-c3cccc(NC(=O)CN4CCOCC4)c3)cc2-c2cccnc2)ccc1Cl`, the growth with DU-145 prostate was 82.3%; in the assay with K-562 leukemia, 42.2%; in the assay with MALME-3M melanoma, 80.5%; in the assay on MDA-MB-231 breast, 83.1%; in the assay on RXF 393 renal, 85.1%; in the assay on SF-268 CNS, 85.4%. The growth in the assay with SF-295 CNS is 76.8%; with SF-539 CNS, 87%; with UACC-257 melanoma, 93.9%; in the assay on M14 melanoma, 61%; with HCT-15 colon, 66.7%; in the assay on HT29 colon it was 65.2%. In addition, the growth is 65.5% in the assay on SNB-75 CNS; 88% with SNB-19 CNS; 92.7% with U251 CNS; 48.2% in the assay with SK-MEL-5 melanoma; 61.4% in the assay on UACC-62 melanoma; 63.3% with LOX IMVI melanoma. Also, the growth with SK-MEL-28 melanoma was 84.3%.
